Screen size: about 2,100 compounds; about 770 (37%) were called active. Some of the results follow. A number with no mark means an inactive call.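 The calls were made as follows: active = by-eye trace score of 1 for enhancers or -1 for inhibitors, so actives lie on both sides (some results past the limit were not filed as active); inactive = score 0, or 3 fluorescent, or 4 baseline rise.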

In the experiment the target is G protein-activated inward rectifier potassium channel 2 (Homo sapiens) + G protein-activated inward rectifier potassium channel 1 (Homo sapiens) (UniProt P48051+P48549). As to the kind of experiment: GIRK1/2 thallium flux modulators, retest, confirmation, cell-based, HEK293 rmGlu8/hGIRK1/2, FluoZin-2 (AID 623911). The conditions noted are these: HEK293 rmGlu8/hGIRK1/2, thallium flux FluoZin-2; actives lie on both sides; glutamate co-added at its EC20 level.
Chain of G protein-activated inward rectifier potassium channel 2 (Homo sapiens) + G protein-activated inward rectifier potassium channel 1 (Homo sapiens) (P48051 whole entry, looked up): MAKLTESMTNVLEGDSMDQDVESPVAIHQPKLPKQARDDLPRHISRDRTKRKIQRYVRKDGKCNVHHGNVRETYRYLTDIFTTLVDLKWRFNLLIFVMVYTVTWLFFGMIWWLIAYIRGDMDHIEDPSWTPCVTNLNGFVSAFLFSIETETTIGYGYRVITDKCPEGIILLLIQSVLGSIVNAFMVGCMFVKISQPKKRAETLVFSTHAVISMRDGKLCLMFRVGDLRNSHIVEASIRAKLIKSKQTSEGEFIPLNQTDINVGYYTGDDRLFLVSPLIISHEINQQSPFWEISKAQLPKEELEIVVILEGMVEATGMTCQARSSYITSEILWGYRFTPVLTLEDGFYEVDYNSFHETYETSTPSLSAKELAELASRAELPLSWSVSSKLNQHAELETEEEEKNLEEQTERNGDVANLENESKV
Chain of G protein-activated inward rectifier potassium channel 2 (Homo sapiens) + G protein-activated inward rectifier potassium channel 1 (Homo sapiens) (P48549 whole entry, looked up): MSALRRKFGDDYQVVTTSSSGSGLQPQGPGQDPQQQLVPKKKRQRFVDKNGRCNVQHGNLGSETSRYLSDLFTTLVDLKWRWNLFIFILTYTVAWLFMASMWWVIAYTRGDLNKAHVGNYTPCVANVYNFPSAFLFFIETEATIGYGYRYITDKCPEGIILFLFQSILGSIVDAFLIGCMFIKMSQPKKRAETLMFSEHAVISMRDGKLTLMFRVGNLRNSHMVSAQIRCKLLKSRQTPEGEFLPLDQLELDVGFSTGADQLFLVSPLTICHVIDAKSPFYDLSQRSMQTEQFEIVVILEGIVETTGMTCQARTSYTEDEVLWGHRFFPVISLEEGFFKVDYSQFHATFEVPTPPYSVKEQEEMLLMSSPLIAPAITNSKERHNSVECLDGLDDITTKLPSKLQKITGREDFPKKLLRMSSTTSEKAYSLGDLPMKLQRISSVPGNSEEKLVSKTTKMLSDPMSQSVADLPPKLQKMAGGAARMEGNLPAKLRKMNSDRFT
For the compound `CCCCSc1nc(N)c(NC(=O)c2ccco2)c(=O)[nH]1`, the manual score was 0.

For `C/C(CC(C)(C)C1CCCCC1)=N\NC(N)=S`, the manual score was 0.

As to `Cc1ccc(C)c(N2CCN(C(=O)CCCOc3cc(=O)n(C)c4ccccc34)CC2)c1`, the manual score is 0.

On to `O=c1c(-c2ccc(Cl)cc2)[n+]([O-])c2ccccc2n1O`, for which the manual score was 2.

Regarding `O=c1c2c(nc3c(-c4ccccc4)c[nH]n13)CCCC2`, the manual score is 0.

As to `S=C1NC2=C(CCCC2)C2(CCCCC2)N1`, the manual score is 0.

Regarding `COc1cccc(NC(=S)N/N=C2/CCCCc3ccccc32)c1`, the manual score is 0.5.

As for `Cc1ccccc1-c1nc(CN2CCC(C(=O)NCc3ccco3)CC2)c(C)o1`, the manual score was -1 (active).

Regarding `COc1ccc2nc(NC(=S)N(C)C)sc2c1`, the manual score was 1 (active).

Take `COc1cc(Cl)cc2c1Sc1ccccc1/C2=C/CCN(C)C`: the manual score is -1 (active).

Consider `Cc1cccc(-n2c(C)nc3sccc3c2=O)c1`, for which the manual score was 0.

In the case of `CCN(CC)CC(O)COCCC12CC3CC(CC(C3)C1)C2` (stereo not drawn), the manual score is -1 (active).

With `CCCCN(Cc1ccccc1)S(=O)(=O)c1ccc2[nH]c(=O)oc2c1`, the manual score was 0.

`CCOc1ccc(-n2c(Cc3cc(=O)[nH]c(=O)[nH]3)nnc2SC(C)C(=O)OC)cc1` (stereo not drawn): the manual score was 0.

Regarding `Cc1cc(O)c(C(C[N+](=O)[O-])c2ccc(Cl)cc2Cl)c(=O)o1` (stereo not drawn), the manual score is 0.

On to `COc1ccc(C(OC(=O)c2cccs2)C(=O)NCC2CCCO2)cc1` (stereo not drawn), for which the manual score is 0.

Regarding `Cc1cc(C)c(NC(=O)/C(=C/c2ccco2)c2ccccc2)c(C)c1`, the manual score is 0.

With `O=c1c2cc(F)ccc2[nH]c(=S)n1CCCN1CCOCC1`, the manual score is 0.

Regarding `O=C(Nc1nnc(-c2ccc(Cl)cc2)o1)C1=COCCO1`, the manual score is 0.

Consider `Cc1cccc(OCCn2c(=S)[nH]c3ccccc32)c1`, for which the manual score was 0.

As for `CCCn1c(=O)c2ccccc2n2c(SCC(=O)N3CCc4ccccc4C3)nnc12`, the manual score was -1 (active).

With `O=c1c2cc(Br)ccc2nc(-c2cccc(C(F)(F)F)c2)n1O`, the manual score was 1 (active).

Turning to `COc1cccc(C(=O)NCc2cn3ccsc3n2)c1`, the manual score is 0.

As for `CN(C)CCNc1ncnc2c1cnn2-c1ccc(Cl)cc1`, the manual score is 0.

`Cc1nnc2n(C3CCCCC3)c(=O)c3c4c(sc3n12)COC(C)(C)C4`: the manual score is 0.

Take `C=CCn1c(SCC(=O)Nc2sccc2C(N)=O)nc2ccc(Cl)cc2c1=O`: the manual score was 0.

On to `Cc1cc(CC(C)C)n(-c2nc3ccccc3c(=O)n2OCC(N)=O)n1`, for which the manual score was 0.

As for `Clc1ccc(/C=N/Nc2nc(Cl)nc3ccccc23)cc1`, the manual score was 0.

In the case of `O=C(CN1C(=O)c2ccccc2C1=O)Nc1sc2c(c1C(=O)NCC1CCCO1)CCC2` (stereo not drawn), the manual score was 0.

On to `COC(=O)c1ccccc1NC(=S)NC(=O)c1ccc(C)cc1`, for which the manual score is 1 (active).

`CN(CC(=O)Nn1cnnc1)S(=O)(=O)c1ccc(Br)cc1`: the manual score is 0.

Consider `O=C(NC(=S)N1CCN(Cc2ccc3c(c2)OCO3)CC1)c1cccc(Br)c1`, for which the manual score is 1 (active).

`CCOC(=O)c1cc(-c2ccc(Cl)cc2)nc2c1c(C)nn2CCC#N`: the manual score was 0.

On to `COC(=O)c1ccc(NC(=S)NC(=O)c2cc(-c3ccccc3)nc3ccccc23)cc1`, for which the manual score was 0.

On to `COc1ccc(CCNC(=O)CSc2nnc(-c3ccc(F)cc3)c3ccccc23)cc1OC`, for which the manual score is -1 (active).

`O=C(C[n+]1cc(-c2ccccc2)n2c1CCC2)OCc1ccccc1`: the manual score is 0.

For the compound `COCCNCCOc1ccccc1-c1ccccc1`, the manual score is -1 (active).

Regarding `CCCCCn1c(NCc2ccco2)nc2ccccc21`, the manual score was -1 (active).

Take `CC1CCN(C(=S)NC(=O)c2ccccc2)CC1`: the manual score was 1 (active).

With `Cc1nn(-c2ccccc2)c(OC(=O)c2cccs2)c1S(=O)(=O)c1ccccc1`, the manual score was 0.

In the case of `CCOC(=O)c1c(NC(=S)Nc2ccccc2)sc2c1CCCCC2`, the manual score was 0.

With `CC1=C(C)C(c2ccccc2)NC(=S)N1` (stereo not drawn), the manual score is 0.

As for `COC(=O)NC(=S)Nc1ccc(Oc2ccc(Cl)cc2Cl)c(Cl)c1`, the manual score was 0.

Turning to `O=C(c1ccc(COc2c(F)c(F)c(F)c(F)c2F)o1)N1CCN(Cc2ccc3c(c2)OCO3)CC1`, the manual score is 0.

As to `O=C(COc1c(Br)cc(Br)c2cccnc12)N1CCc2ccccc2C1`, the manual score was 0.

Consider `N#CCCN(Cc1ccccc1)C(=S)NC(=O)c1ccccc1`, for which the manual score was 1 (active).

With `COc1ccc(C(CCNCc2ccccc2F)c2ccc(F)cc2)cc1` (stereo not drawn), the manual score was -1 (active).

On to `Cc1cccc(-n2c(O)c(/C=N/NC(=O)c3ccccc3Cl)c3ccccc3c2=O)n1`, for which the manual score was 0.

As to `CCNC(=S)Nc1scc(-c2ccccc2)c1C(=O)OCC`, the manual score was 1 (active).

With `CC1CCCCN1CC(=O)Nc1ccc(Oc2ccccc2)cc1` (stereo not drawn), the manual score is 0.

`COc1cc(/C=C(\C#N)C(=O)Nc2cccnc2)ccc1OC(C)C`: the manual score is 0.

On to `Cc1nc(N2CCN(C(=O)COc3ccccc3)CC2)c2c(C)c(C)sc2n1`, for which the manual score is -0.5.

Turning to `Clc1ccccc1-c1nnc2sc(-c3ccc4c(c3)OCO4)nn12`, the manual score was 0.

As for `O=C(O)C1C2C=CC(C2)C1C(=O)NCCc1cccc(Cl)c1` (stereo not drawn), the manual score is 0.5.

Consider `Cc1ccc(SC(C)C(=O)Nc2ccc(S(=O)(=O)N3CCOCC3)cc2)cc1` (stereo not drawn), for which the manual score was 0.

Regarding `COc1cc(OC)c(-c2c3cc(O)c(=O)cc-3oc3cc(O)c(O)cc23)cc1OC`, the manual score was 3.

Consider `Cc1ccc(C2C3=C(NCCN=C3c3ccccc3)C(=O)N2c2ccccc2)cc1` (stereo not drawn), for which the manual score is -1 (active).

With `O=C(Cn1c(=O)[nH]c2ccsc2c1=O)NC1CCCCCC1`, the manual score is 0.

As to `Cc1ccnc(NC(=S)NC(=O)c2cccs2)c1`, the manual score is 1 (active).

With `O=C(NCCSc1c[nH]c2ccccc12)c1ccco1`, the manual score is 0.

For `CCOc1cc(-c2noc(-c3cccnc3)n2)ccc1OC`, the manual score is 0.

Turning to `Cc1nc2ccc(NS(=O)(=O)c3ccc4c(c3)OCCO4)cc2s1`, the manual score was 0.

Consider `CC1CC2=C(CC1/C=N/NC(N)=S)C(C)(C)CCC2` (stereo not drawn), for which the manual score is 0.

For the compound `COc1ccc(OC)c(C2C(C(=O)c3cc4ccccc4o3)=C(O)C(=O)N2c2cc(C)on2)c1` (stereo not drawn), the manual score was 0.

As to `Cc1cccc(C)c1NC(=S)NC(=O)CCc1ccccc1`, the manual score was 0.

`COC(=O)c1ccc(NS(=O)(=O)c2ccc(SC)cc2)cc1`: the manual score was 0.

Turning to `CC(C)c1nc(=S)n(-c2ccccc2)[nH]1`, the manual score was 0.

`O=C(NCCSCc1ccco1)Nc1cccc(Cl)c1`: the manual score is 1 (active).

Take `O=C(NC(Nc1nc2ccc([N+](=O)[O-])cc2s1)(C(F)(F)F)C(F)(F)F)c1ccccc1Cl`: the manual score was 0.

For the compound `CC(NC(=O)c1ccccc1NC(=O)CSc1nnnn1C)c1ccccc1` (stereo not drawn), the manual score is 0.

`COc1cccc(NC(=O)COc2ccc(C)cc2)c1`: the manual score is 0.

As for `COc1cc(/C=C2/SC(=S)NC2=O)ccc1OS(=O)(=O)c1ccc(C)cc1`, the manual score is 0.

Regarding `CN1CC=C2C(C#N)=C(N)C(C#N)(C#N)[C@H](c3cccc(Cl)c3)C2C1` (stereo partly drawn), the manual score is 3.

In the case of `CCOc1ccc(-c2cc(C)n3nc(C(N)=O)cc3n2)cc1`, the manual score was 0.

As to `O=C(Nc1nc(-c2cc3ccccc3oc2=O)cs1)c1ccc(Br)o1`, the manual score is 0.

On to `O=C(CSc1cccc2cccc(Cl)c12)NCc1cccs1`, for which the manual score is 0.

`COc1ccc(-c2nn(-c3ccccc3)cc2/C=N/n2cnnc2)cc1OC`: the manual score is 0.

Regarding `Cc1onc(-c2c(F)cccc2Cl)c1C(=O)OCn1nnc2ccccc2c1=O`, the manual score is -1 (active).

Regarding `O=c1c2cccnc2[nH]c(=S)n1Cc1ccccc1`, the manual score was 0.

As for `CCCCn1c(=N)n(CC(O)COc2cccc(C)c2)c2ccccc21` (stereo not drawn), the manual score is -1 (active).

Turning to `Cc1ccccc1NC1=C(Cl)C(=O)OC1OC(=O)c1ccco1` (stereo not drawn), the manual score was 0.

For `CCOC(=O)CSc1nc2c(sc(=S)n2-c2ccccc2OC)c(=O)n1Cc1ccco1`, the manual score is -1 (active).

In the case of `NC(=O)COc1ccc(C2c3c(oc4ccccc4c3=O)C(=O)N2CC2CCCO2)cc1` (stereo not drawn), the manual score was 0.

As for `CCOc1ccc(Br)cc1/C(C)=N\NC1=NCCN1`, the manual score is -1 (active).

For `COc1ccccc1NC(=O)c1cc(C(=O)Nc2ccccc2OC)cc(N2C(=O)CCC2=O)c1`, the manual score is 0.

`CCN(c1ccc2c(c1)OCO2)S(=O)(=O)c1cc(Br)cc2c1N(C(=O)C1CC1)CC2`: the manual score was -1 (active).

For `COc1ccc(CC(=O)Nc2cc(=O)n(C)c(=O)n2C)cc1`, the manual score was 0.

Consider `O=C(CCCc1nc(-c2ccc(Cl)cc2)no1)N1CCOCC1`, for which the manual score was 0.

For the compound `O=C(CN1C(=O)/C(=C/c2ccccc2F)Oc2ccccc21)N1CCN(c2ccccn2)CC1`, the manual score is 0.

On to `C/C(=N/NC(=O)c1ccncc1)c1cc2ccc(O)cc2oc1=O`, for which the manual score is 0.

Turning to `CCC(Sc1ccc2nnc(-c3ccc(F)cc3)n2n1)C(=O)OC` (stereo not drawn), the manual score was 0.

Regarding `Cc1ccc(C(=O)Nc2nc(-c3ccccc3)c(-c3ccccc3)o2)cc1`, the manual score is 1 (active).

With `Cc1cccc(NC(=S)NC(=O)c2ccco2)n1`, the manual score was 1 (active).

In the case of `CN1CCN(C(=O)Nc2cccc3ccccc23)CC1`, the manual score was 0.

Consider `CCCCOC(=O)c1ccc(NC(=S)NC(=O)c2c(Cl)cnn2CC)cc1`, for which the manual score was 1 (active).

Consider `CC(C)(C)C(=O)NC(=S)NNC(=O)c1sc2ccccc2c1Cl`, for which the manual score is 1 (active).

`Cc1ccc(C(=O)NC2(C(F)(F)F)N=C3SCCN3C2=O)cc1` (stereo not drawn): the manual score is 0.

Take `CCN(c1ccccc1)S(=O)(=O)c1ccc(NC(=S)NC(=O)c2ccc(Br)o2)cc1`: the manual score was 1 (active).

Turning to `CCc1ccc(C(=O)OCC(=O)Nc2cccc(S(=O)(=O)NC3=NCCCCC3)c2)cc1`, the manual score was 1 (active).

Regarding `O=C(Nc1nnc(-c2cccs2)o1)c1cccc(Oc2ccccc2)c1`, the manual score is 1 (active).

Regarding `CC(C)c1ccc(-n2cccc2/C=C2/C(=N)N3C=CSC3=NC2=O)cc1`, the manual score was 0.

On to `CCCn1c(=N)c(C(=O)NCc2ccc3c(c2)OCO3)cc2c(=O)n3cccc(C)c3nc21`, for which the manual score was -1 (active).

Consider `CCCOc1ccc(C(=O)NNC(=S)NC(=O)CC)cc1`, for which the manual score is 1 (active).

In the case of `COC(=O)c1cc(OC)c(OC)cc1NC(=O)Nc1ccc(OC)cc1OC`, the manual score is 0.

As to `Cc1cc(C)c(-n2c(C)cc(/C=C3/NC(=O)NC3=O)c2C)c(C)c1`, the manual score is -1 (active).

In the case of `C/C(=N\NC(=S)NCCc1ccccc1)c1ccc(C)cc1`, the manual score is 0.

For the compound `O=C(Cc1ccccc1)Nc1nc(=O)c2ccccc2s1`, the manual score is 0.

With `CCOc1ccccc1C(=O)N1c2ccccc2Sc2ccccc21`, the manual score is -1 (active).

These data come from PubChem BioAssay AID623911 (Vanderbilt High Throughput Screening Facility, 2012).
